Most compounds without a hit are left out; they make up all but 5.4% or so of the library.
RORgamma inh – ROR gamma (mouse) transcription inhibition | P51450 | Drosophila S2 Gal4-RORgamma UAS-luciferase reporter, 20 h | Potency, µM (titrated, usually from 53.6 µM), inactives show top-dose activity change, negative = inhibition, hits mostly inhibitors | 5.4% of 310,000 active | AID 2551; also: potency is read from the fitted curve at half-maximal effect; % is scaled to controls: 0 for no effect and ±100 for the full control effect; nearly all actives have a fitted effect of over 60% in size
Target sequence (P51450 whole entry, looked up, the tested form may be a part): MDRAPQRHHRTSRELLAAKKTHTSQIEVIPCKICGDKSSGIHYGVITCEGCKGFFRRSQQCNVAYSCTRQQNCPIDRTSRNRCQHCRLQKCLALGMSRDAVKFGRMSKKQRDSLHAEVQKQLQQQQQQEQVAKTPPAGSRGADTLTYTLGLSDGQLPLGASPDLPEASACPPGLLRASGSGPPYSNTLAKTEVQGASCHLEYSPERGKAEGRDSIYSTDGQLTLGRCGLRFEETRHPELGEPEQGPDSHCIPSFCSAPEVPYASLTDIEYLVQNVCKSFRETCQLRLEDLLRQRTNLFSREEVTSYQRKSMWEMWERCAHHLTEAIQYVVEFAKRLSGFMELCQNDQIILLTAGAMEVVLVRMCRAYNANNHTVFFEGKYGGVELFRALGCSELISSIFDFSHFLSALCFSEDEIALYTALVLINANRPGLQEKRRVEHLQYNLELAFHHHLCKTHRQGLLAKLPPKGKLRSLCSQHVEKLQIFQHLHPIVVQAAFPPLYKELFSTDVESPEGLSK
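In this cell-based reporter format, copper sulfate (700 uM final) drives Gal4–ROR gamma fusion expression from a metallothionein promoter in Drosophila Schneider cells; compounds preincubated 1 hr, reporter read after 20 hr at ambient temperature.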
Gal4-VP16 FLuc – Gal4-VP16 reporter inhibition counter-screen; 3.5% of 310,000 active; Potency, µM (highest dose often 53.6 µM), inactives show at the top dose activity, negative = inhibition, hits mostly inhibitors; Drosophila S2 Gal4-VP16 UAS-luciferase, luminescence, 20 h; AID 2546;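 also: Gal4-VP16 expression switched on by copper sulfate through the metallothionein promoter; potency is read from the fitted curve at half-maximal effect; % is scaled to controls: 0 for no effect and ±100 for the full control effect; nearly all actives have a fitted effect of over 50% in size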
p53 reactivation – re-activators of mutant p53 | H1299 p53-A138V BP100-luciferase reporter, luminescence, 24 h | Potency, µM (series often up to 92.2 µM), inactives show at the top dose activity change, positive = activation, usual class: activators | 0.063% of 320,000 active; also: potency is read from the fitted curve at half-maximal effect; % of control where 0% means no effect; nearly all actives have a fitted effect of over 45% in size
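p53-null H1299 cells stably carrying temperature-sensitive p53-A138V and a BP100-luciferase reporter were pinned with compounds (4-point, 1:5 series) and held 24 hrs at 37 deg C. Luminescence was read 10 min after detection reagent.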
CtBP-E1A inh – CtBP/E1A binding inhibition | AlphaScreen GST-E1A/His-CtBP binding, 1536-well; hits give low values | activity change, % (concentration not given with the values) | 0.49% of 340,000 active | AID 651724; in the data active = activity change below about -65%; inconclusive = mostly about -30% to -63%; also: % is scaled to controls: 0 for no effect and ±100 for the full control effect
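Steps: dispense buffer (Tris pH 8.0, NaCl 300 mM, TCEP 1 mM, BSA, Tween 20); add 5X protein mix (GST-E1A, His-CtBP, 125 nM each); pin 23 nL compound; 2 h at 37 °C, dark; add 5X beads (50 ug/mL); 1 h; read.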
Six1-Eya2 blk – inhibitors of human Six1/Eya2 interaction; activity change, % (test concentration not listed); AID 651725; 0.56% of 360,000 active; AlphaScreen GST-Six1/His-Eya2 binding, biochemical; hits give low values; in the data active = activity change below about -65%; inconclusive = mostly about -30% to -63%; also: % is scaled to controls: 0 for no effect and ±100 for the full control effect
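Homogeneous AlphaScreen proximity assay pairing GST-Six1 with His-tagged Eya2 (added as 5X mix: 250 nM and 500 nM) in 50 mM Tris pH 8.0, 300 mM NaCl, 1 mM TCEP. Glutathione donor and nickel acceptor beads; 1 h, 37 °C, dark.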
* hit, by the source's call; ? = inconclusive; nt = not tested or not shown. Unless noted, calls follow the shape of the dose curve; as a rule, active = well fitted curve in the direction sought with a large enough effect; inconclusive = small, poorly fitted or top-dose-only effect, or another doubt; inactive = no such curve, though single readings can be large; an effect the other way counts as inactive or inconclusive.

SMILES | RORgamma inh | Gal4-VP16 FLuc | p53 reactivation | CtBP-E1A inh | Six1-Eya2 blk
O=C(NC(=S)N1CCN(c2ccccc2)CC1)c1ccccc1 | 1.4µM* | 1.1µM* | -3% | nt | nt
COc1ccccc1-n1c(=O)c(C#N)c(-c2ccc([N+](=O)[O-])cc2)c2cc(C(=O)c3cc(F)ccc3O)cnc21 | 22% | 1% | -1% | -10 | 4
c1ccc(CN2CCN(c3nc(-c4ccccc4)nc(-n4ccnc4)n3)CC2)cc1 | 14µM* | ? | -9% | -27 | -24
CCCCc1ccc(NC(=O)N[C@@H](C)C(=O)O)cc1 | 9% | -3% | 3% | 14 | 7
O=C(COc1cc(O)c2c(=O)c3ccccc3oc2c1)OCc1ccccc1 | 14% | -10% | 4% | -17 | -4
N#Cc1ccccc1-c1ccc2ncnc(NCCN3CCOCC3)c2c1 | 38% | 16% | nt | nt | nt
CC(Oc1ccc(Cl)cc1Cl)C(=O)Nc1ccncc1 (stereo unspecified) | -29% | 20µM* | -10% | -1 | 1
O=C(N/N=C/c1ccc(N2CCCCC2)o1)C(O)(c1ccccc1)c1ccccc1 | 11µM* | 13µM* | -2% | nt | nt
O=C1O/C(=C/c2ccccc2)c2ccccc21 | 23% | -15% | 2% | 23 | 24
COc1ccccc1NCC(=O)N/N=C/C=C/c1ccccc1 | ? | ? | ? | nt | -5
O=C(c1cc(-c2ccc3c(c2)OCO3)on1)N1CCOCC1 | 10µM* | 7.9µM* | -13% | 1 | 2
O=C(Nc1nnc(SCC(=O)N2CCOCC2)s1)c1ccccc1Cl | 10µM* | 6.3µM* | ? | 3 | 2
C=C(C)Cn1c(SCC)nc2ccccc2c1=O | -13% | -9% | 2% | 5 | 14
CC(C)Cn1c(-c2ccc(Br)o2)n[nH]c1=S | 6.3µM* | ? | -4% | 7 | 1
Cc1cc(C)c(-n2c(SCc3nc4ccccc4s3)n[nH]c2=O)c(C)c1 | ? | 3.2µM* | -3% | -14 | -15
COc1ccc(-c2nnc(NC(=O)C3CC3)o2)cc1 | 5µM* | 10µM* | 18% | -3 | -15
CN(C)S(=O)(=O)Nc1ccccc1F | 0% | -2% | -4% | -2 | 8
O=C(Nc1ccccc1)N1CC2(CCN(C(=O)c3cc(C(F)(F)F)cc(C(F)(F)F)c3)CC2)C1 | -5% | -4% | nt | nt | nt
CCCCCC(=O)NNC(=S)NC(=O)c1ccccc1[N+](=O)[O-] | ? | -11% | 6% | -13 | 2
CCCCOc1ncnc2c1[nH]c1ccc(C)cc12 | -24% | 10µM* | 4% | 4 | 5
Cc1ccc(C(=O)N/N=C\C=C\c2ccc(Br)cc2)cn1 | 0.56µM* | 2.2µM* | 8% | nt | 1
O=C1c2ccccc2C(=O)N1Cc1ccc2c(c1)OCO2 | 3% | 8% | 6% | 2 | 7
Cc1ccc(C(=O)N/N=C\c2ccc[nH]2)cn1 | ? | -1% | 15% | -5 | -2
Cc1nc(-c2ccccc2)cc(=O)[nH]1 | -2% | 1% | 11% | -2 | 3
CC1CCN(CCCNC(=O)C2CCN(S(=O)(=O)N3CCC4(CC3)OCCO4)CC2)CC1 | -24% | 1% | -4% | 1 | 1
SMILES | RORgamma inh | Gal4-VP16 FLuc | p53 reactivation | CtBP-E1A inh | Six1-Eya2 blk
O=C(C=C(C(=O)c1ccccc1)c1ccccc1)c1ccccc1 | nt | nt | nt | -11 | -6
Cc1ccc(NC(=O)COC(=O)Cn2ccc(=O)[nH]c2=O)cc1C | nt | nt | 4% | 0 | 4
COc1cc(NC(=O)COc2cc3oc(=O)cc(C)c3cc2Cl)cc(OC)c1OC | -42% | ? | 1% | nt | -8
CCOC(=O)c1ccc(NC(=O)N2CCN(c3cccc(OC)c3)CC2)cc1 | 20% | -1% | 2% | -1 | -21
CNCCCC1c2ccccc2C=Cc2ccccc21 | 25% | -1% | -2% | -13 | 0
COc1ccc(OC)c(NC(=S)N2CCN(C/C=C/c3ccccc3)CC2)c1 | 2.8µM* | 1% | 18% | -14 | -21
CN1CCN(C(=S)NC(=O)c2ccc(-c3ccccc3)cc2)CC1 | 0.089µM* | 0.56µM* | -6% | 8 | -2
Oc1c(N=Nc2nn[nH]n2)ccc2ccccc12 | nt | nt | nt | ? | -76*
CC(C)C[C@H](NC(=O)c1nc[nH]c1C(=O)N[C@@H](CC(C)C)C(=O)OCc1ccccc1)C(=O)OCc1ccccc1 | 7.1µM* | ? | 16% | -27 | 6
COC(=O)c1ccc(NC(=O)CSc2nncn2C)cc1 | 5% | -3% | 2% | 5 | 6
CC(C)CC(=O)NC(=S)Nc1cc(C(F)(F)F)ccc1N1CCOCC1 | 7.9µM* | 7.1µM* | -21% | 7 | 7
CO[Si](CCCNCCC[Si](OC)(OC)OC)(OC)OC | 15% | -11% | nt | nt | nt
COc1ccc(S(=O)(=O)NC(C)c2ccc3c(c2)OCCO3)cc1 (stereo unspecified) | nt | nt | nt | 3 | 3
O=C(NNC(=O)C12CC3CC(CC(C3)C1)C2)c1ccccn1 | 0.5µM* | 4.5µM* | ? | -19 | -66*
Cc1ccc(S(=O)(=O)N2CCCN(c3nccc(C(F)(F)F)n3)CC2)cc1 | 16% | -1% | -3% | 8 | -3
Nc1ncnc2c1ncn2C1OCC(O)C1O (stereo unspecified) | nt | nt | nt | 6 | 3
O=C(/C=C/c1cccnc1)c1ccc(O)cc1 | 13µM* | -88% | -15% | 4 | 43
Oc1cccc2ccc(/C=C/c3ccccc3Br)nc12 | 4µM* | 3.2µM* | ? | 11 | -4
O=[N+]([O-])c1ccc(Oc2cccc(C(F)(F)F)c2)nc1 | 27% | 0% | 3% | 4 | 4

Bioassay records (PubChem)
